# Shown are actives, neighbours in structure and some others; about 2.4% of the full set was active somewhere.
# D2 ag-1 – activates the human D2 dopamine receptor; activation, % at 2 µM; AID 485358; HEK293 T-REx D2 cells, calcium flux agonist mode; P14416; 340,000 tested, 0.53% active;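 active = activation over 3 SD above normal in the single-dose calcium agonist read, cut at about 30% in these data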; note: 0% is about no effect
# Target sequence (P14416 whole entry, looked up): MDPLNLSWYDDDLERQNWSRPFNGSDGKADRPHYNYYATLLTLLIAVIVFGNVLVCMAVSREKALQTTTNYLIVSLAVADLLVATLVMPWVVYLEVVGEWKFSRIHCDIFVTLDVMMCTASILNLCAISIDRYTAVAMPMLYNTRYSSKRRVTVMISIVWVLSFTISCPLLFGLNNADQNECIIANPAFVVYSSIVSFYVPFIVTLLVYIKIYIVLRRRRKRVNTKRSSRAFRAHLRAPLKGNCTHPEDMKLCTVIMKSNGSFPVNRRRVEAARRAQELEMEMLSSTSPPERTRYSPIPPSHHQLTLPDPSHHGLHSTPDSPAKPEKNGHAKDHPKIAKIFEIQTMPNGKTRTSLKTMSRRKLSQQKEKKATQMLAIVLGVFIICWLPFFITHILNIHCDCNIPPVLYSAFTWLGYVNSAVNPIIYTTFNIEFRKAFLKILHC
#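 In this primary screen, compounds producing a positive calcium signal within 180 s of addition to tetracycline-induced, force-coupled HEK293 Trex D2 cells are flagged; cells are dye-loaded with a no-wash calcium kit beforehand.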
# D2 PAM-1 – positively modulates the human D2 dopamine receptor allosterically. HEK293 T-REx D2, calcium flux, EC20 dopamine potentiation. potentiation, % at 10 µM. 340,000 tested, 0.34% active. AID 485347;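 active = potentiation over 3 SD above the plate norm, cut at about 30% in these data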; note: 0% is about no effect
#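 Potentiation of an EC20 dopamine calcium response measured kinetically over 180 s, after a preceding 180 s compound-only read flagging agonists. Cells: inducible Hek293 Trex D2 line, 4000/well, cultured overnight at 30 C before dye loading.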
# D2 ag-2 – activates the human D2 dopamine receptor. P14416. DiscoveRx PathHunter D2 beta-arrestin, luminescence, 90 min; 100% = 57 uM dopamine signal. activation, % (test concentration not listed). 360,000 tested, 0.084% active. AID 624465; in the data active = activation above about 40%; inconclusive = between about 15% and that limit
#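 DiscoveRx PathHunter D2 beta-arrestin cells (2,100/well) attached overnight, then compound-stimulated 90 min at 37 C in HBSS/10 mM HEPES/0.1% Tween-20 buffer; beta-galactosidase complementation read by luminescence after 1 h at ambient temperature. Dopamine 57 uM final (EC100) as control.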
# D2 PAM-2 – positive allosteric modulators of human D2 dopamine receptor. DiscoveRx D2 beta-arrestin cells, luminescence, 90 min; 100% = 57 uM dopamine signal. potentiation, % (no concentration beside the values). 360,000 tested, 0.23% active. AID 624464; in the data active = potentiation above about 50%; inconclusive = mostly about 30% to 49%
#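 PathHunter D2 cells, attached overnight at 37 deg C, received compound in DMSO plus dopamine at EC20 (50 nM final) for 90 min at 37 deg C. Beta-arrestin recruitment was read as luminescence after 1 h with detection reagent at ambient temperature.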
# D2 antag – antagonists of human D2 dopamine receptor; P14416; HEK293 TREx D2 cells, calcium flux, dopamine EC80; inhibition, % at 10 µM; 340,000 tested, 2% active; AID 485344; in the data active = inhibition above about 30%; inactive = below that, where a call was filed; note: 0% is about no effect
#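 HEK293 T-REx D2 cells, tet-induced, calcium dye no-wash. Cpd pintool add, 180 s kinetic, then EC80 DA, 180 s kinetic. Ca flux read.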
# D3 arrestin ag – confirmation of human D3 dopamine receptor agonists, beta-arrestin; shares compounds with D2 ag-1; DiscoveRx D3 beta-arrestin cells, luminescence, 90 min; Potency, µM (highest dose often 76.9 µM), inactives show at the top dose activation, actives largely listed as activators; 2,300 tested, 4% active;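 note: potency is the fitted concentration of half-maximal effect; 100% = dopamine control response; nearly all actives have a fitted effect of over 70% in size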
# D2 ag-3 – counter-screen for D3 agonists: human D2 dopamine receptor agonism; shares compounds with D2 ag-1; DiscoveRx PathHunter D2 beta-arrestin, luminescence, 90 min; response scale: percent relative to full dopamine signal; Potency, µM (titrated, usually from 76.9 µM), inactives show top-dose activation, hits mostly activators; 2,300 tested, 5.9% active; note: potency is the fitted concentration of half-maximal effect; % of control where 0% means no effect; nearly all actives have a fitted effect of over 70% in size
# Numbers without * were called inactive; ? = inconclusive; . = not tested or not shown; ! = not confirmed by another sample. Unless noted, calls come from the whole dose curve; as a rule, active = well fitted activation curve with a large enough effect; inconclusive = small, poorly fitted or top-dose-only effect; inactive = flat fitted curve, though single readings scatter.
SMILES,D2 ag-1,D2 PAM-1,D2 ag-2,D2 PAM-2,D2 antag,D3 arrestin ag,D2 ag-3
Cc1cc(N2CCCC2)nc(N2C3CCC2CC(O)(c2ccc(F)cc2)C3)n1 (configuration not stated),0,-22,.,.,42*,.,.
CN1CCC2(CC1)C1CN(C)CC=C1C(C#N)=C(N)C2(C#N)C#N (configuration not stated),46*!,-17,14,3,30,29%,?
CCCCNC(=O)CC(NS(=O)(=O)c1ccc(C)cc1)c1ccco1 (configuration not stated),1,-1,-4,1,-8,.,.
COc1cccc(NC(=O)CN(C)C(=O)c2cccc(NS(=O)(=O)c3ccc(Br)cc3)c2)c1,.,.,-1,-3,.,.,.
CCOC(=O)C1(CCOc2ccccc2)CCN(Cc2ccncc2)CC1,-1,-15,-7,-3,-3,.,.
COCCCNC(=O)Cn1c(=O)n(-c2ccc(Cl)cc2)c(=O)c2c3c(sc21)CCCCC3,.,2,.,.,.,.,.
O=C1CC(c2cccs2)CC2=C1C(c1ccccc1)n1ncnc1N2 (configuration not stated),0,-6,0,-5,21,.,.
COc1ccc(OC)c(NC(=O)CC(=O)Nc2ccc3nc4n(c(=O)c3c2)CCCCC4)c1,0,-10,.,.,.,.,.
COc1cc(NC(=O)CSc2ncc3c(n2)-c2ccc(Cl)cc2N(Cc2ccccc2)S3(=O)=O)cc(OC)c1,0,16,.,.,.,.,.
COc1ccc(C2c3ccc4ccccc4c3Oc3ncn(CCO)c(=N)c32)cc1OC (configuration not stated),.,.,-1,4,.,.,.
COC(=O)c1c(NC(=O)CN2C(=O)NC3(CCC(C)CC3)C2=O)sc2c1CCC2 (configuration not stated),0,-16,2,-1,-13,.,.
O=C(CN1CCN(c2ccccn2)CC1)Nc1cccc(S(=O)(=O)N2CCCC2)c1,60*,-34,3,-17,60*,?,28µM*
CCc1ccc(N/C(=N/c2nc(C)cc(C)n2)NC(C)=O)cc1,-3,20,-3,-4,6,.,.
CCCOc1ccc(C(=O)NNC(=S)NC(=O)c2ccco2)cc1,34*,-4,-9,-13,15,-6%,-9%
O=C1C=C(c2ccc3ccccc3c2)C[C@@H](c2ccc(Cl)cc2)C1,1,-2,0,-6,-9,-11%,-2%
O=C(CN1CCN(C/C=C/c2ccccc2)CC1)NC(=O)NC1CCCCC1,23,-34,1,-15,71*,17%,11%
CCCOc1ccc(C2C(=O)N(C3CCCCCC3)CC(=O)N2Cc2ccc(OC)cc2)cc1OC (configuration not stated),1,-14,.,.,.,.,.
O=C(NCCc1ccccc1)c1coc(=O)c(Br)c1,39*,0,2,2,13,4%,14%
COc1ccc(C(=O)c2ccc(OC)c(OC)c2)cc1OC,0,-8,-2,-2,-7,.,.
O=C(c1cccs1)N1C[C@@H](O)[C@H](n2cc(-c3ccc(F)cc3)nn2)C[C@@H]1c1ccc(Cl)cc1,.,.,-8,0,.,.,.
CCOc1ccc(Oc2c(C)oc3cc(O)ccc3c2=O)cc1,1,-2,2,-1,-7,.,.
COc1cc(OC)c2ccc(=O)oc2c1C(CCN1CCN(c2ccccc2)CC1)c1ccc(N(C)C)cc1 (configuration not stated),53*,-15,2,-20,62*,1%,12%
Cc1cc(C(=O)CSc2nnc(N)s2)c(C)n1CCc1ccc(Cl)cc1,0,5,-1,11,-20,.,.
COc1ccc(-n2c(=O)c3c4c(sc3n(Cc3ccccc3)c2=O)CCC4)c(OC)c1,1,22,.,.,.,.,.
OC(COCc1ccccc1)CN1CCN(c2ccccc2)CC1 (configuration not stated),86*,-32,14,-4,86*,?,?
SMILES,D2 ag-1,D2 PAM-1,D2 ag-2,D2 PAM-2,D2 antag,D3 arrestin ag,D2 ag-3
COc1ccc(-c2[nH]ncc2CN2CCCN(C(=O)c3ccco3)CC2)cc1F,.,-18,3,-5,.,-2%,5%
Cc1ccc2[nH]cc(C(=O)CN3CCN(c4ccccn4)CC3)c2c1,19,-28,2,-42,34*,10%,4%
COc1ccccc1CN(C)C(=O)CN1CCN(C(=O)c2cccs2)CC1,72*,-26,14,12,29,9%,?
O=C1C=C(c2ccccc2)C[C@@H](c2ccc(Cl)cc2)C1,1,4,5,-5,11,-8%,-2%
COc1cc(/C=C/C(=O)OCC(=O)Nc2cc(C)c(C)cc2[N+](=O)[O-])ccc1O,-1,9,0,-8,22,-4%,-2%
C=CCC(NCc1ccccc1)c1ccc(OC)cc1 (configuration not stated),1,-8,-6,-6,-23,.,.
Cc1ccc(-n2[nH]c(C)c(C=Nc3ccc(S(=O)(=O)Nc4nc(C)cc(C)n4)cc3)c2=O)c(C)c1,1,6,-1,12,-5,.,.
O=C(NCc1ccc(F)cc1)C(c1ccc(Cl)cc1)N(C(=O)c1csnn1)C1CC1 (configuration not stated),1,-11,2,-4,-2,.,.
CSc1nc2ccc(NC(=O)c3ccc(=O)n(C)n3)cc2s1,17,-14,1,-9,20,22%,12%
C(=N\N1CCOCC1)/c1nc(-c2ccccc2)n2ccccc12,1,1,2,-2,43*,.,.
OCC[C@H]1C[C@@H](O)[C@H](O)[C@]2(OCc3ccccc32)O1,0,6,-2,-3,-2,-4%,0%
Cc1ccccc1CN1CCN(C(C)C(=O)NNC(=O)c2ccc(F)cc2)CC1 (configuration not stated),58*,-15,1,-3,25,-9%,10%
N#CCCN(C(=O)COC(=O)COc1ccccc1Cc1ccccc1)c1ccccc1,1,-8,-2,1,7,-6%,0%
Cc1cc(NC(=O)c2ccco2)ccc1-n1cnnn1,.,.,-1,5,.,0%,-1%
O=C(CCN1CCN(c2ccccc2)CC1)Nc1cccc(Br)c1,60*,-22,-1,-8,75*,21%,12%
CSc1nnc2c(n1)OC(c1cccc(O)c1Cl)Nc1ccccc1-2 (configuration not stated),0,-9,.,.,.,.,.
CN(C)CCNC(=O)c1coc(=O)c(Br)c1,0,4,-3,20,6,.,.
Cc1ccc(NCc2ccccc2O)cc1,1,-6,1,-16,-17,.,.
CCOC(=O)c1ccc(NC(=O)CN2CCN(c3ccccc3)CC2)cc1,65*,-17,?,19,62*,?,?

# Bioassay records from PubChem.
